In PubChem BioAssay:
Values joined by “and” are separate entries in the source; they are usually repeats but may differ in a detail not shown here. Equal values may be shown once. Records with an inconclusive call do not appear. For some of these results: Results with a measured potency or affinity are listed apart. Active and inactive are the calls of the source. Unless noted, no rule for the calls is given here.

Legend:
[1] = modulation of C. elegans fzo-1 (AID 1259413);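 also: fzo-1 mutant C. elegans worms in liquid wells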; conditions: C. elegans fzo-1 modulator screen, mean read-out; stronger effect = higher value
[2] = blockers of polyQ-driven CASP3 activation – cell-based (AID 1583); conditions: polyglutamine-induced caspase-3 activation, cell assay; stronger effect = higher value;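 tested at 10 µM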
[3] = yeast 75Q aggregation reduction – 75Q-TubU reporter (AID 1593); conditions: Yeast 75Q polyglutamine aggregation reporter
[4] = restoration of touch response, mutant HTT neurons – whole organism, C. elegans mechanosensory neurons, N-terminal huntingtin (AID 1599); conditions: C. elegans polyQ-huntingtin mechanosensory neurons, stronger effect = higher value
[5] = blockers of cytochrome c efflux from mitochondria – biochemical, purified mitochondria (AID 1603); conditions: stronger effect = lower value;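 also: mouse liver mitochondria challenged with calcium chloride; signal normalized to the plate average as 100%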
[6] = polyglutamine aggregate formation blockers (AID 1604); conditions: polyglutamine-induced protein aggregation inhibition assay; stronger effect = higher value; tested at 2.5 µM
[7] = glutamate transport activators, MN-1 cells, MN-1 cell line (AID 1612); conditions: MN-1 motor neuron cells, stronger effect = higher value;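 also: tested at 1 µM final; 0% = mean of DMSO vehicle wells on each plate; positive means more glutamate uptake than control and negative means less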
[8] = 75Q-TubH aggregate inhibition, S. cerevisiae, yeast (AID 1616); conditions: S. cerevisiae 75Q-TubH polyglutamine aggregation suppression; stronger effect = higher value
[9] = P. berghei load reduction in hepatocytes – cell-based, HepG2, luciferase luminescence, HepG2 viability, primary screen (AID 624349; in the data active = parasite load remaining mostly below about 12%, no sharp cut-off; inactive = mostly above about 10%;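 also: 100% = mean of DMSO negative control wells on the same plate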); conditions: P. berghei liver stage in HepG2, luciferase luminescence, concentration not given here; parasite load remaining: stronger effect = lower value; viability: measured here: HepG2 viability without parasites
[10] = signal quenchers or enhancers, Cy5 substrate/SSB – biochemical, NIH Clinical Collection, E. coli SSB, artefact control for HCV NS3 helicase inhibitor project (AID 743268); conditions: Cy5-oligo bound E. coli SSB, fluorescence interference
[11] = system: Hepatitis C virus NS3 helicase; experiment: blockers of NS3h binding to DNA – biochemical, fluorescence polarization, NIH Clinical Collection, primary screen (AID 743270); conditions: NS3 helicase binding to Cy5-dT15 DNA, stronger effect = higher value, concentration not given here
[12] = target: Single-stranded DNA-binding protein (Escherichia coli (strain K12)) (UniProt P0AGE0); experiment: SSB-ssDNA binding inhibitors – biochemical, fluorescence polarization, NIH Clinical Collection, counter-screen for HCV NS3 helicase inhibitor project (AID 743271; in the data active = inhibition above about 28%); conditions: E. coli SSB-DNA binding, stronger effect = higher value, concentration not given here
[13] = compounds distorting NS3 helicase fluorescence signal – biochemical, NIH Clinical Collection, artefact control for HCV NS3 helicase inhibitor project (AID 743272); conditions: fluorescence interference counterscreen, HCV NS3 helicase assay; stronger effect = lower value;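 also: HCV NS3 helicase with a Cy5 labelled single stranded DNA probe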
[14] = system: Neuropilin-2 / VEGF-C interaction (human); experiment: small molecules blocking Neuropilin-2/VEGF-C interaction – biochemical, microplate binding format, z-score (AID 743281); conditions: microplate NRP2/VEGF-C binding assay; stronger effect = lower value
[15] = viability loss with induced miR-34 in A549 – imaging, A549 dox-inducible miR-34, nuclei and caspase counts, primary screen (AID 1347080;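 active = compounds whose cell count with miR-34 switched on is under 0.7 times the count with it off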); conditions: A549 miR-34 inducible, Hoechst nuclei count, 48 h
[16] = galactose survival enhancers in mitochondrial complex I cybrids – cell-based, galactose medium, ATP luminescence, primary screen (AID 1645843;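 active = z-score of at least 1.8 in each of two replicates, scored against plate mean and spread of sample wells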;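 also: positive z means more ATP and so rescue of galactose-driven cybrid death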); conditions: complex I mutant cybrid cells, 72 h, stronger effect = higher value
F380Y = experiment: BK channel mutant inhibitors and activators – cell-based, U2OS BacMam, thallium flux, beta subunits, selectivity assay, profiling panel (AID 1259406;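 active = thallium flux through the channel raised or lowered by more than 3 SD from vehicle-only wells, actives on both sides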;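 also: initial slope of Thallos dye fluorescence rise after thallium is added; log ratio against the mean of 0.3% DMSO vehicle wells on the same plate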); conditions: U2OS BacMam BK variants, at 30 µM
F380Y/beta2Delta = experiment: as above; conditions: U2OS BacMam BK variants, at 30 µM
[17] = target: Calcium-activated potassium channel subunit alpha-1 (Homo sapiens) + Leucine-rich repeat-containing protein 26 (Homo sapiens) (UniProt Q12791+Q2I0M4); experiment: as above; conditions: U2OS BacMam BK variants, F380Y/Slo1WT/gamma1, at 30 µM
R275C = experiment: as above; conditions: U2OS BacMam BK variants, at 30 µM
R275C/beta1 = experiment: as above; conditions: U2OS BacMam BK variants, at 30 µM
R275C/beta2Delta = experiment: as above; conditions: U2OS BacMam BK variants, at 30 µM
[18] = system: Hepatitis C virus NS3 helicase; experiment: blockers of NS3h binding to ssDNA – biochemical, fluorescence polarization, LOPAC1280 library, primary screen (AID 687035; in the data active = inhibition above about 37%); conditions: Purified HCV NS3 helicase, Cy5-dT15 ssDNA binding fluorescence polarization; stronger effect = higher value; concentration not given here
[19] = compounds altering Cy5-DNA-NS3h complex signal – biochemical, LOPAC1280, artefact control for HCV NS3 helicase inhibitor project (AID 687037); conditions: Cy5-DNA-NS3h complex fluorescence interference counterscreen
[20] = viability loss in pontine glioma line – cell-based, SU-DIPG-XVII, MIPE5.0, CellTiter-Glo, qHTS, dose response (AID 1347060; cut-off not given, nearly all actives have AC50 up to about 26 µM); conditions: CellTiter-Glo ATP luminescence
[21] = viability loss in pontine glioma line – cell-based, SU-DIPG-XIII, MIPE4.0, CellTiter-Glo, qHTS, dose response (AID 1347061; cut-off not given, nearly all actives have AC50 up to about 37 µM;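 also: cells exposed to compound for 48 hours before readout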); conditions: CellTiter-Glo ATP luminescence
[22] = viability loss in pontine glioma line – cell-based, JHH-DIPG-1, MIPE4.0, CellTiter-Glo, qHTS, dose response (AID 1347062; cut-off not given, nearly all actives have AC50 up to about 27 µM); conditions: JHH-DIPG-1 viability, CellTiter-Glo ATP luminescence
[23] = viability loss in pontine glioma line – cell-based, SU-DIPG-IV, MIPE4.0, CellTiter-Glo, qHTS, dose response (AID 1347063; cut-off not given, nearly all actives have AC50 up to about 30 µM;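 also: compound exposure lasted 48 hours before the viability readout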); conditions: CellTiter-Glo ATP luminescence
[24] = viability loss in pontine glioma line – cell-based, SU-DIPG-XIII, MIPE5.0, CellTiter-Glo, qHTS, dose response (AID 1347064; cut-off not given, nearly all actives have AC50 up to about 23 µM); conditions: CellTiter-Glo ATP luminescence
[25] = growth inhibition of DIPG cells – cell-based, MIPE4.0 library, CellTiter-Glo luminescence, qHTS (AID 1347066; cut-off not given, nearly all actives have AC50 up to about 30 µM;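 also: cells exposed to compound for 48 hours before readout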); conditions: SU-DIPG-VI viability, CellTiter-Glo ATP luminescence
[26] = growth inhibition of DIPG cells – cell-based, MIPE5.0 library, qHTS (AID 1347068; cut-off not given, nearly all actives have IC50 up to about 30 µM); conditions: SU-DIPG-XXV viability
[27] = blockers of cellular phospholipid synthesis – cell-based, LOPAC library, screen 4, primary screen (AID 1347384); conditions: animal cells, phospholipid biosynthesis inhibition screen; at 10 µM
[28] = MELAS cybrid and Rieske KO viability enhancers – cell-based, MELAS cybrids, Rieske KO mouse fibroblasts, CellTiter-Glo, primary screen (AID 1508586;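 active = mean z-score across replicates of 1.96 or higher in either the MELAS or the Rieske mutant cell line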;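 also: z relative to plate mean and SD of compound and empty wells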); conditions: low glucose
F380Y/beta1 = experiment: BK channel mutant inhibitors and activators – cell-based, U2OS BacMam, thallium flux, beta subunits, selectivity assay, profiling panel (AID 1259406); conditions: U2OS BacMam BK variants, at 30 µM;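 also: initial slope of Thallos dye fluorescence rise after thallium is added; log ratio against the mean of 0.3% DMSO vehicle wells on the same plate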
F380Y/beta4 = experiment: as above; conditions: U2OS BacMam BK variants, at 30 µM
R275C/beta4 = experiment: as above; conditions: U2OS BacMam BK variants, at 30 µM
R275C/Slo1WT/beta2 = experiment: as above; conditions: U2OS BacMam BK variants, at 30 µM
[29] = measured here: relative caspase fold change +Dox/-Dox
[30] = measured here: total cells with miR-34 induction, stronger effect = lower value
[31] = measured here: total cells without miR-34 induction

Sequence of Calcium-activated potassium channel subunit alpha-1 (Homo sapiens) + Leucine-rich repeat-containing protein 26 (Homo sapiens) (Q2I0M4 whole entry, looked up, one chain of several): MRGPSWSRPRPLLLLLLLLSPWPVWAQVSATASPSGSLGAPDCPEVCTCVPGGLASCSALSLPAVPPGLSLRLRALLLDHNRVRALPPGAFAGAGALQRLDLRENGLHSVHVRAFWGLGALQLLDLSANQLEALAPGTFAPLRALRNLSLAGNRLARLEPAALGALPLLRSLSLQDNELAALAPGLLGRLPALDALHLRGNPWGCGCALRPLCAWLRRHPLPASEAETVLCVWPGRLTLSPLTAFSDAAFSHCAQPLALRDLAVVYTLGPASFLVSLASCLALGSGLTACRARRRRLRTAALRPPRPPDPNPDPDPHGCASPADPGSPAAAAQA

C=CCN1CC[C@]23c4c5ccc(O)c4O[C@H]2C(=O)CCC3(O)[C@H]1C5 (stereo not given in full)
inactive: mean signal [1] 247

O=C1Nc2ccc(Cl)cc2C(c2ccccc2Cl)=NC1O (stereo not given)
-7.53%: glutamate uptake change [7]
9700: cell count [15, 30]
inactive: parasite load remaining [9] 64.7% | fluorescence ratio [10] 0.98 | inhibition [11] -3.71% | inhibition [12] -0.39% | fluorescence ratio [13] 0.96 | z-score [14] -0.398 | mean signal [1] 233 | fold change ([15]; stronger effect = lower value) 0.901 | z-score [16] 0.845
0.626: aggregation suppression score [8]
1.36: fold change [15, 29]
0.78: score [3]
68.3%: viability [9]
10800: cell count [15, 31]
-16.4%: inhibition [2]
-10.3: rescue above control [4]
1.2: cytochrome c release ratio [5]
21.1%: inhibition of aggregation [6]

CN1CC[C@@]23CCCC[C@@H]2[C@@H]1Cc1ccc(O)cc13
inactive: parasite load remaining [9] 97.8% | fluorescence ratio [10] 0.99 | inhibition [11] -1.98% | inhibition [12] -3.18% | fluorescence ratio [13] 0.91 | z-score [14] -0.569 | mean signal [1] 229 | log fold change Tl+ flux (F380Y) 0.0229 | log fold change Tl+ flux (F380Y/beta2Delta) 0.00585 | log fold change Tl+ flux [17] 0.0222 | log fold change Tl+ flux (R275C) 0.00894 | log fold change Tl+ flux (R275C/beta1) 0.0266 | log fold change Tl+ flux (R275C/beta2Delta) 0.00635
68.2%: viability [9]

CC[C@@H](C(N)=O)N1CCCC1=O
70% and 106%: viability [9]
1.59 and 0.289: fold change [15, 29]
11300 and 10400: cell count [15, 30]
inactive: parasite load remaining [9] 91.8% and 41.8% | inhibition [18] -4% | fluorescence ratio (interference) [19] 1 | fluorescence ratio [10] 1.01 | inhibition [11] 7.52% | inhibition [12] 9.91% | fluorescence ratio [13] 1.02 | z-score [14] -0.78 | mean signal [1] 234 | outcome [20] | outcome [21] | outcome [22] | outcome [23] | outcome [24] | outcome [25] | outcome [26] | fold change ([15]; stronger effect = lower value) 1.08 and 0.876 | outcome [27] | z-score ([28]; MELAS cybrid survival, CellTiter-Glo 48 h, stronger effect = higher value) -0.985 and 0.498 | z-score [16] 0.685 and 0.535 | log fold change Tl+ flux (F380Y) -0.0178 | log fold change Tl+ flux (F380Y/beta1) -0.022 | log fold change Tl+ flux (F380Y/beta2Delta) -0.0158 | log fold change Tl+ flux (F380Y/beta4) 0.0243 | log fold change Tl+ flux [17] -0.0482 | log fold change Tl+ flux (R275C) 0.037 | log fold change Tl+ flux (R275C/beta1) -0.0285 | log fold change Tl+ flux (R275C/beta2Delta) -0.00577 | log fold change Tl+ flux (R275C/beta4) -0.0209 | log fold change Tl+ flux (R275C/Slo1WT/beta2) -0.0311
10400 and 11900: cell count [15, 31]
0.204 and -0.0344: z-score ([28]; Rieske KO mouse fibroblast survival, CellTiter-Glo 72 h)
